Assay results as given in PubChem BioAssay (NCI).
Where “and” joins values, the source holds several entries; their conditions need not be identical. Identical values can stand only once. About 79,000 compounds went through this panel and 15% of them were active in at least one assay; those are over-represented in the sample as a whole. Some structures have more than one record in an assay (separate samples or runs), and their calls can disagree. Calls of active or inactive are those of the source. No stated cut-off is given here; in the data, active means growth inhibition above about 70%; inactive means the rest.

Assays:
[1] = NCI Yeast Anticancer Drug Screen. Data for the rad50 strain (AID 155);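 further: 0% = growth of vehicle-only cultures of the same strain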; settings: S. cerevisiae rad50 strain growth inhibition, stronger effect = higher value
Outline: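 Cells are treated with compound, grown, and their growth is then scored against vehicle-only cultures of the same repair-deficient yeast strain.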

[2] = NCI Yeast Anticancer Drug Screen. Data for the mec2-1 strain (AID 157); settings: S. cerevisiae mec2-1 strain, stronger effect = higher value
Outline: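 Compounds were applied to mec2-1 yeast cells. Their growth was then compared with that of vehicle-treated cultures to give growth inhibition.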

[3] = NCI Yeast Anticancer Drug Screen. Data for the sgs1 mgt1 strain (AID 161);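 further: 0% = growth of cultures given vehicle only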; settings: S. cerevisiae sgs1 mgt1 strain, stronger effect = higher value
Outline: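 Yeast cells carrying a defined DNA-repair defect were exposed to test compounds. Growth inhibition was measured relative to vehicle-treated controls.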

[4] = NCI Yeast Anticancer Drug Screen. Data for the cln2 rad14 strain (AID 165);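 further: 0% = growth equal to vehicle treated cultures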; settings: S. cerevisiae cln2 rad14 strain, stronger effect = higher value
Outline: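 Strain: cln2 rad14 yeast, altered in cell cycle control and DNA damage repair. Read-out: growth inhibition vs vehicle.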

[5] = NCI Yeast Anticancer Drug Screen. Data for the bub3 strain (AID 167); settings: S. cerevisiae bub3 mutant strain, stronger effect = higher value
Outline: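 Part of a panel of yeast mutants defective in DNA damage repair or cell cycle regulation. Each strain is grown with compound, and inhibition is calculated relative to solvent-treated cultures.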

[6] = NCI Yeast Anticancer Drug Screen. Data for the mlh1 rad18 strain (AID 175); settings: S. cerevisiae mlh1 rad18 strain growth inhibition, stronger effect = higher value
Outline: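 A repair-deficient yeast strain is exposed to test compound, and growth is scored relative to vehicle-treated controls.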

[7] = at 5.0 µM (retest, dose inferred, filed as 0.5)
[8] = at 50.0 µM (retest, dose inferred, filed as 5.0)

Measured: growth inhibition

O=c1[nH]c(=O)n(C2OC(CO)C(O)C2O)cc1F (configuration not stated)
65% (inactive) and 80% (active): [3]; [7]
active: [1]; [8] 96% and 95% | [1]; at 50.0 µM 96.2% and 93% | [2]; [8] 99% | [2]; at 50.0 µM 97.3% and 97.8% | [3]; [8] 98% | [3]; at 50.0 µM 97.8% and 96.1% | [4]; [8] 96% and 98% | [4]; at 50.0 µM 90.5% and 92.2% | [5]; [8] 98% and 97% | [5]; at 50.0 µM 96.3% and 90.2% | [6]; [8] 97% and 96% | [6]; at 50.0 µM 94.8% and 92.2%
inactive: [1]; [7] 21% and 30% | [2]; [7] 42% and 39% | [4]; [7] 15% and 24% | [5]; [7] 5% and -1% | [6]; [7] 24% and 6%

O=[N+]([O-])c1ccc(OCCN(Cc2ccccc2)Cc2ccccc2)c([N+](=O)[O-])c1
inactive: [1]; [7] 3% | [2]; [7] 3% | [2]; [8] 38% | [2]; at 50.0 µM 59.2% | [3]; [7] -11% | [3]; [8] 61% | [3]; at 50.0 µM 60.4% | [4]; [7] 4% | [4]; [8] 24% | [4]; at 50.0 µM 34.1% | [5]; [7] 3% | [5]; [8] 54% | [6]; [7] 5% | [6]; [8] 58%
active: [1]; [8] 70% | [1]; at 50.0 µM 71.5% | [5]; at 50.0 µM 71.5% | [6]; at 50.0 µM 74.8%

COC(=O)[C@]1(C)CCC[C@]2(C)c3cc(C(C)=O)c(C(C)C)cc3CC[C@@H]12
98.5% (active) and -5.05% (inactive): [5]; at 50.0 µM
93.5% (active) and -5.45% (inactive): [3]; at 50.0 µM
95.5% (active) and -11.9% (inactive): [2]; at 50.0 µM
92.5% (active) and -4.55% (inactive): [1]; at 50.0 µM
99.5% (active) and -40.8% (inactive): [4]; at 50.0 µM
97% (active) and -12.2% (inactive): [6]; at 50.0 µM
inactive: [1]; [7] -1% | [1]; [8] -11% | [2]; [7] 7% | [2]; [8] 10% | [3]; [7] -4% | [3]; [8] -27% | [4]; [7] -1% | [4]; [8] -2% | [5]; [7] 1% | [5]; [8] 0% | [6]; [7] -2% | [6]; [8] 8%

O=C(c1ccccc1)C(c1ccccc1)C(O)c1ccc([N+](=O)[O-])cc1 (configuration not stated)
inactive: [1]; [7] 9% and 2% | [2]; [7] 13% and -8% | [3]; [7] 6% and -14% | [4]; [7] 9% and 3% | [5]; [7] 19% and 1% | [6]; [7] 11% and 6%
active: [1]; [8] 89% and 99% | [1]; at 50.0 µM 96% and 98.2% | [2]; [8] 96% and 99% | [2]; at 50.0 µM 98.4% and 99.5% | [3]; [8] 94% and 99% | [3]; at 50.0 µM 97.1% and 98.8% | [4]; [8] 96% and 99% | [4]; at 50.0 µM 94.8% and 99.2% | [5]; [8] 92% and 99% | [5]; at 50.0 µM 95.6% and 98.9% | [6]; [8] 95% and 99% | [6]; at 50.0 µM 96.7% and 99.5%

CCOC(=O)C(CN)(c1ccccc1)c1ccccc1
inactive: [1]; [7] -7% | [1]; [8] 1% | [1]; at 50.0 µM 11.8% | [2]; [7] -4% | [2]; [8] 8% | [2]; at 50.0 µM -5.4% | [3]; [7] -4% | [3]; [8] -13% | [3]; at 50.0 µM 5.35% | [4]; [7] 2% | [4]; [8] -12% | [4]; at 50.0 µM 43.8% | [5]; [7] -4% | [5]; [8] 0% | [5]; at 50.0 µM -1.15% | [6]; [7] -7% | [6]; [8] -10% | [6]; at 50.0 µM 17.1%

Nc1ccc2c3c(cccc13)C(=O)N(CCCBr)C2=O
active: [1]; [8] 98% | [1]; at 50.0 µM 92.9% | [3]; [8] 80% | [4]; [8] 88% | [5]; [8] 78% | [6]; [8] 94% | [6]; at 50.0 µM 82.8%
inactive: [1]; [7] 9% | [2]; [7] -5% | [2]; [8] 67% | [2]; at 50.0 µM 0.7% | [3]; [7] -17% | [3]; at 50.0 µM 55.4% | [4]; [7] 16% | [4]; at 50.0 µM 45.1% | [5]; [7] 6% | [5]; at 50.0 µM 5.15% | [6]; [7] 32%

O=C(COc1ccc(Cl)cc1Cl)Nc1cccc(C(F)(F)F)c1
inactive: [1]; [7] -4% | [1]; [8] -3% | [1]; at 50.0 µM -4.5% | [2]; [7] -18% | [2]; [8] -25% | [2]; at 50.0 µM 7.95% | [3]; [7] -3% | [3]; [8] -2% | [3]; at 50.0 µM 9.65% | [4]; [7] -3% | [4]; [8] -13% | [4]; at 50.0 µM 41.9% | [5]; [7] 12% | [5]; [8] 0% | [5]; at 50.0 µM 1% | [6]; [7] 1% | [6]; [8] 10% | [6]; at 50.0 µM -0.4%

CN1C=c2c3c(ccc2=C2C=CC4C=C5OCOC5=CC4=C21)OCO3 (configuration not stated)
inactive: [1]; [7] 48% and 33% | [2]; [7] 32% and 11% | [3]; [7] 56% and 13% | [4]; [7] 37% and 11% | [6]; [7] 63% and 30%
74% (active) and 17% (inactive): [5]; [7]
active: [1]; [8] 97% and 98% | [1]; at 50.0 µM 92% and 91.6% | [2]; [8] 98% and 99% | [2]; at 50.0 µM 93.3% and 93% | [3]; [8] 98% and 99% | [3]; at 50.0 µM 93% and 92.8% | [4]; [8] 98% and 99% | [4]; at 50.0 µM 92% | [5]; [8] 98% and 99% | [5]; at 50.0 µM 92.5% and 91.8% | [6]; [8] 97% | [6]; at 50.0 µM 92.5% and 91.7%

O=C(c1ccc(Cl)cc1)C(O)c1ccc(Cl)cc1 (configuration not stated)
active: [3]; [8] 79% and 82%
27% (inactive) and 74% (active): [1]; [8]
inactive: [1]; [7] -2% and 10% | [1]; at 50.0 µM 34.2% | [2]; [7] -9% and -3% | [2]; [8] 14% and 35% | [2]; at 50.0 µM 12.4% | [3]; [7] -2% and 4% | [3]; at 50.0 µM 55.1% | [4]; [7] -8% and 7% | [4]; [8] 67% and 28% | [4]; at 50.0 µM 36% | [5]; [7] -10% and -1% | [5]; [8] 20% and 45% | [5]; at 50.0 µM 65.8% | [6]; [7] -6% and -12% | [6]; [8] 53% and 49% | [6]; at 50.0 µM 62.3%

Cc1cc([N+](=O)[O-])c(C)c2c1[nH]c1ccc(O)cc12
inactive: [1]; [7] 52% | [2]; [7] 46% | [3]; [7] 23% | [4]; [7] 50%
active: [1]; [8] 93% | [1]; at 50.0 µM 87% | [2]; [8] 94% | [2]; at 50.0 µM 88.8% | [3]; [8] 94% | [3]; at 50.0 µM 88.2% | [4]; [8] 96% | [4]; at 50.0 µM 85.5% | [5]; [7] 78% | [5]; [8] 96% | [5]; at 50.0 µM 88.8% | [6]; [7] 73% | [6]; [8] 95% | [6]; at 50.0 µM 82.7%

O=C1CSC(=S)N1c1ccc(Cl)c(C(F)(F)F)c1
active: [1]; at 50.0 µM 97.5% | [2]; at 50.0 µM 97.7% | [3]; [8] 97% | [3]; at 50.0 µM 98.9% | [5]; at 50.0 µM 98.5% | [6]; [8] 95% | [6]; at 50.0 µM 98.3%
inactive: [1]; [7] -1% | [1]; [8] 36% | [2]; [7] 0% | [2]; [8] 11% | [3]; [7] 6% | [4]; [7] -4% | [4]; [8] -10% | [4]; at 50.0 µM 58.4% | [5]; [7] -6% | [5]; [8] 56% | [6]; [7] 11%

CCC(C)(C)c1cc(O)c(C(C)(C)CC)cc1O
20.2% (inactive) and 92.3% (active): [5]; at 50.0 µM
active: [1]; [8] 88% | [3]; [8] 91% | [4]; [8] 84% | [5]; [8] 91% | [6]; [8] 81%
11.3% (inactive) and 88% (active): [3]; at 50.0 µM
-15.2% (inactive) and 84.8% (active): [4]; at 50.0 µM
9.45% (inactive) and 91.8% (active): [6]; at 50.0 µM
inactive: [1]; [7] 10% | [2]; [7] 3% | [2]; [8] 67% | [3]; [7] -3% | [4]; [7] 18% | [5]; [7] 23% | [6]; [7] 10%
-22.4% (inactive) and 93.3% (active): [2]; at 50.0 µM
0.35% (inactive) and 93.2% (active): [1]; at 50.0 µM

O=C(CCN1CCN2c3ccccc3CCC2C1)c1ccc(F)cc1 (configuration not stated)
inactive: [1]; [7] 51% and 17% | [2]; [7] 63% and 22% | [4]; [7] 65% and -5%
82% (active) and 40% (inactive): [6]; [7]
64% (inactive) and 98% (active): [4]; [8]
93.5% (active) and 22.4% (inactive): [4]; at 50.0 µM
active: [1]; [8] 86% and 98% | [1]; at 50.0 µM 95.7% and 83.2% | [2]; [8] 88% and 97% | [3]; [8] 96% and 100% | [3]; at 50.0 µM 97.2% and 89.7% | [5]; [8] 84% and 99% | [5]; at 50.0 µM 97.8% and 95.2% | [6]; [8] 96% and 99%
74% (active) and -2% (inactive): [3]; [7]
98.5% (active) and 45% (inactive): [6]; at 50.0 µM
91.5% (active) and 43.5% (inactive): [2]; at 50.0 µM
60% (inactive) and 78% (active): [5]; [7]

Cc1nc2c(ccc3[nH]c4ccccc4c32)s1
inactive: [1]; [7] 7% | [2]; [7] 9% | [3]; [7] 16% | [4]; [7] -16% | [5]; [7] 8% | [6]; [7] 10%
active: [1]; [8] 99% | [1]; at 50.0 µM 90.8% | [2]; [8] 99% | [2]; at 50.0 µM 92.5% | [3]; [8] 99% | [3]; at 50.0 µM 91% | [4]; [8] 99% | [4]; at 50.0 µM 91% | [5]; [8] 99% | [5]; at 50.0 µM 91.8% | [6]; [8] 99% | [6]; at 50.0 µM 89.9%
